The values that follow come from publication PMC11006913.

Assay in all cases: PBM; 200 nM protein, PBS
Common to all, as to settings: dsDNA, one strand shown

For experiment [1], the target named is T1, VENTX (Homo sapiens, UniProt O95231 78-163, R121Q).
T1 sequence: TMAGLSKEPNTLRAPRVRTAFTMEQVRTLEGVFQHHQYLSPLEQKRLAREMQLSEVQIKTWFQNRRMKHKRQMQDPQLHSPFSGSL

The target in experiment [2] is HOXA4 (Homo sapiens, UniProt Q00056 201-287, W262R).
For experiment [3], the target named is T2, VENTX (Homo sapiens, UniProt O95231 78-163).
T2 sequence: T1 sequence with Q44R

In experiment [4] the target is T3, VENTX (Homo sapiens, UniProt O95231 78-163, Y115F).
T3 sequence: T1 sequence with Y38F, Q44R

Experiment [5] deals with HOXA2 (Homo sapiens, UniProt O43364 129-215, R185T).
Experiment [6] deals with HOXA4 (Homo sapiens, UniProt Q00056 201-287, R217L).
The next experiment addresses T4, NKX2-6 (Homo sapiens, UniProt A6NCS4 118-204, R150C).
T4 sequence: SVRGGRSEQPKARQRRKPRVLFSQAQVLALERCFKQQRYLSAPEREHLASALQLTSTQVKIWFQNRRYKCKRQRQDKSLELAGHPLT

The target in experiment [7] is MSX2 (Homo sapiens, UniProt P35548 130-214, R199I).
In experiment [8] the target is HOXA2 (Homo sapiens, UniProt O43364 129-215, R185K).
In experiment [9] the target is HOXA4 (Homo sapiens, UniProt Q00056 201-287).
For experiment [10], the target named is MSX2 (Homo sapiens, UniProt P35548 130-214).
Experiment [11] addresses PROP1 (Homo sapiens, UniProt O75360 56-141).
Experiment [12] has as its target PROP1 (Homo sapiens, UniProt O75360 56-141, R99H).
For experiment [13], the target named is VAX1 (Homo sapiens, UniProt Q5SQQ9 86-172).
The target in experiment [14] is PROP1 (Homo sapiens, UniProt O75360 56-141, F88S).
Experiment [15] has as its target MSX2 (Homo sapiens, UniProt P35548 130-214, F161Y).
Experiment [16] has as its target VAX1 (Homo sapiens, UniProt Q5SQQ9 86-172, T142I).
Experiment [17] deals with HOXA2 (Homo sapiens, UniProt O43364 129-215, Y150S).
Experiment [18] concerns the target HOXA4 (Homo sapiens, UniProt Q00056 201-287, W262F).
The target in experiment [19] is HOXA2 (Homo sapiens, UniProt O43364 129-215).
Experiment [20] addresses VAX1 (Homo sapiens, UniProt Q5SQQ9 86-172, K157R).
Experiment [21] deals with HOXC9 (Homo sapiens, UniProt P31274 178-260, K195R).
The target of experiment [22] is HOXC9 (Homo sapiens, UniProt P31274 178-260).
The target in experiment [23] is HOXC9 (Homo sapiens, UniProt P31274 178-260, R193K).
The target in experiment [24] is HOXC9 (Homo sapiens, UniProt P31274 178-260, R222W).
Experiment [25] deals with HOXB9 (Homo sapiens, UniProt P17482 171-250, T197M).
Experiment [26] has as its target HOXB9 (Homo sapiens, UniProt P17482 171-250).
In experiment [27] the target is HOXB9 (Homo sapiens, UniProt P17482 171-250, R186Q).
In experiment [28] the target is T5, SIX6 (Homo sapiens, UniProt O95475 114-200, L167I).
T5 sequence: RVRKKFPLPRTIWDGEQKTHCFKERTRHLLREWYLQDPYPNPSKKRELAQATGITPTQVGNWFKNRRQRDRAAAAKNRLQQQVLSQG

Experiment [29] deals with T6, SIX6 (Homo sapiens, UniProt O95475 114-200, L143V).
T6 sequence: T5 sequence with L30V, I54L

The target in experiment [30] is T7, SIX6 (Homo sapiens, UniProt O95475 114-200, H141N).
T7 sequence: T5 sequence with H28N, I54L

For experiment [31], the target named is T8, SIX6 (Homo sapiens, UniProt O95475 114-200, T165P).
T8 sequence: T5 sequence with T52P, I54L

Experiment [32] concerns the target T9, SIX6 (Homo sapiens, UniProt O95475 114-200, L167M).
T9 sequence: T5 sequence with I54M

The target of experiment [33] is T10, SIX6 (Homo sapiens, UniProt O95475 114-200, L143M).
T10 sequence: T5 sequence with L30M, I54L

In experiment [34] the target is T11, SIX6 (Homo sapiens, UniProt O95475 114-200, L143I).
T11 sequence: T5 sequence with L30I, I54L

Experiment [35] concerns the target T12, SIX6 (Homo sapiens, UniProt O95475 114-200, T165G).
T12 sequence: T5 sequence with T52G, I54L

Experiment [36] deals with T13, SIX6 (Homo sapiens, UniProt O95475 114-200, T139Q).
T13 sequence: T5 sequence with T26Q, I54L

Experiment [37] addresses T14, SIX6 (Homo sapiens, UniProt O95475 114-200, T165A).
T14 sequence: T5 sequence with T52A, I54L

In experiment [38] the target is T15, SIX6 (Homo sapiens, UniProt O95475 114-200, L167V).
T15 sequence: T5 sequence with I54V

Experiment [39] concerns the target T16, SIX6 (Homo sapiens, UniProt O95475 114-200).
T16 sequence: T5 sequence with I54L

In experiment [40] the target is T17, SIX6 (Homo sapiens, UniProt O95475 114-200, T165I).
T17 sequence: T5 sequence with T52I, I54L

Residue numbers refer to the chain shown, from its start.

Chain of VAX1 (Homo sapiens, UniProt Q5SQQ9 86-172, K157R) (Q5SQQ9 86-172 K157R): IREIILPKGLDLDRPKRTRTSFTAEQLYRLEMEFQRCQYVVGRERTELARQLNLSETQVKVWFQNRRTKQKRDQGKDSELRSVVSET
Chain of HOXC9 (Homo sapiens, UniProt P31274 178-260, R222W) (P31274 178-260 R222W): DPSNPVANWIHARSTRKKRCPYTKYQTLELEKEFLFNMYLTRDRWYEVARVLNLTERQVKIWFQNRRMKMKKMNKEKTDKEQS
Chain of HOXC9 (Homo sapiens, UniProt P31274 178-260, R193K) (P31274 178-260 R193K): as the sequence (P31274 178-260 R222W) above, with R16K, W45R counted along it
Chain of HOXC9 (Homo sapiens, UniProt P31274 178-260) (P31274 178-260): as the sequence (P31274 178-260 R222W) above, with W45R counted along it
Chain of HOXC9 (Homo sapiens, UniProt P31274 178-260, K195R) (P31274 178-260 K195R): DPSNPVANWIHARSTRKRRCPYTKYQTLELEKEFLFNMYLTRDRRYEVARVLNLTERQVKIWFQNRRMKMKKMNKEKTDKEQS
Chain of VAX1 (Homo sapiens, UniProt Q5SQQ9 86-172) (Q5SQQ9 86-172): as the sequence (Q5SQQ9 86-172 K157R) above, with R72K counted along it
Chain of VAX1 (Homo sapiens, UniProt Q5SQQ9 86-172, T142I) (Q5SQQ9 86-172 T142I): as the sequence (Q5SQQ9 86-172 K157R) above, with T57I, R72K counted along it
Chain of HOXA2 (Homo sapiens, UniProt O43364 129-215, R185K) (O43364 129-215 R185K): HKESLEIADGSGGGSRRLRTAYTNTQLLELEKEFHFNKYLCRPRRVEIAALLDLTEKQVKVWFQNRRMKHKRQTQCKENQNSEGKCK
Chain of HOXA2 (Homo sapiens, UniProt O43364 129-215, R185T) (O43364 129-215 R185T): as the sequence (O43364 129-215 R185K) above, with K57T counted along it
Chain of HOXA4 (Homo sapiens, UniProt Q00056 201-287) (Q00056 201-287): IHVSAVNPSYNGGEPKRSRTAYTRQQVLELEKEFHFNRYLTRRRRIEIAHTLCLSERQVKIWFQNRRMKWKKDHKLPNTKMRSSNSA
Chain of MSX2 (Homo sapiens, UniProt P35548 130-214) (P35548 130-214): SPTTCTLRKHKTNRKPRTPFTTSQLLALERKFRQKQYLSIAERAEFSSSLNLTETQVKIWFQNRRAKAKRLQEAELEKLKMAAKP
Chain of HOXA2 (Homo sapiens, UniProt O43364 129-215, Y150S) (O43364 129-215 Y150S): as the sequence (O43364 129-215 R185K) above, with Y22S, K57R counted along it
Chain of HOXB9 (Homo sapiens, UniProt P17482 171-250, T197M) (P17482 171-250 T197M): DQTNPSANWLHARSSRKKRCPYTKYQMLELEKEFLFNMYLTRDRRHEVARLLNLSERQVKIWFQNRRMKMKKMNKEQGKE
Chain of HOXA2 (Homo sapiens, UniProt O43364 129-215) (O43364 129-215): as the sequence (O43364 129-215 R185K) above, with K57R counted along it
Chain of HOXB9 (Homo sapiens, UniProt P17482 171-250) (P17482 171-250): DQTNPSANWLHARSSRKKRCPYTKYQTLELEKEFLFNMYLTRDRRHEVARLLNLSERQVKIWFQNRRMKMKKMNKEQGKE
Chain of MSX2 (Homo sapiens, UniProt P35548 130-214, R199I) (P35548 130-214 R199I): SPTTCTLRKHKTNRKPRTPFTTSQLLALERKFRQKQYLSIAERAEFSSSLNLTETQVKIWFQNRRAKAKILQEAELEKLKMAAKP
Chain of HOXA4 (Homo sapiens, UniProt Q00056 201-287, R217L) (Q00056 201-287 R217L): as the sequence (Q00056 201-287) above, with R17L counted along it
Chain of PROP1 (Homo sapiens, UniProt O75360 56-141, R99H) (O75360 56-141 R99H): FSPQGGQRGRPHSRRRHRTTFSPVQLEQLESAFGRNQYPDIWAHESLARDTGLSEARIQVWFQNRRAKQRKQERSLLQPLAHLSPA
Chain of HOXA4 (Homo sapiens, UniProt Q00056 201-287, W262R) (Q00056 201-287 W262R): as the sequence (Q00056 201-287) above, with W62R counted along it
Chain of MSX2 (Homo sapiens, UniProt P35548 130-214, F161Y) (P35548 130-214 F161Y): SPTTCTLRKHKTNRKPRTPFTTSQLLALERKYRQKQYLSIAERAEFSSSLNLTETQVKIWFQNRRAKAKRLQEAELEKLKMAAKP
Chain of HOXB9 (Homo sapiens, UniProt P17482 171-250, R186Q) (P17482 171-250 R186Q): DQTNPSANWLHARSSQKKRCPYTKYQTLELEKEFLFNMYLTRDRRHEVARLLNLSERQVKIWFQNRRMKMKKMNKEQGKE
Chain of HOXA4 (Homo sapiens, UniProt Q00056 201-287, W262F) (Q00056 201-287 W262F): as the sequence (Q00056 201-287) above, with W62F counted along it
Chain of PROP1 (Homo sapiens, UniProt O75360 56-141, F88S) (O75360 56-141 F88S): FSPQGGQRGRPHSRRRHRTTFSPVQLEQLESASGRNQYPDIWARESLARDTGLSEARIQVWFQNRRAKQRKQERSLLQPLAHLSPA
Chain of PROP1 (Homo sapiens, UniProt O75360 56-141) (O75360 56-141): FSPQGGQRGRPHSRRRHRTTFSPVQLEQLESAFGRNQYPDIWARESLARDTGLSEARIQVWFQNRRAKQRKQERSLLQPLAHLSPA

On to GCCAGGGC, for which the binding signal was 7.76 upbm affinity estimate (log intensity, higher = more binding, comparable within an allelic series) with VENTX [1]; 9.77 upbm affinity estimate (log intensity, higher = more binding, comparable within an allelic series) in the experiment with HOXA4 [2]; 7.69 upbm affinity estimate (log intensity, higher = more binding, comparable within an allelic series) with VENTX [3]; 7.85 upbm affinity estimate (log intensity, higher = more binding, comparable within an allelic series) with VENTX [4]; 6.87 upbm affinity estimate (log intensity, higher = more binding, comparable within an allelic series) with HOXA2 [5]; 9.77 upbm affinity estimate (log intensity, higher = more binding, comparable within an allelic series) with HOXA4 [6]. In addition, the binding signal was 9.13 upbm affinity estimate (log intensity, higher = more binding, comparable within an allelic series) in the experiment with NKX2-6; 9.52 upbm affinity estimate (log intensity, higher = more binding, comparable within an allelic series) with MSX2 [7]; 10.3 upbm affinity estimate (log intensity, higher = more binding, comparable within an allelic series) with HOXA2 [8]; 9.7 upbm affinity estimate (log intensity, higher = more binding, comparable within an allelic series) in the experiment with HOXA4 [9]; 9.44 upbm affinity estimate (log intensity, higher = more binding, comparable within an allelic series) with MSX2 [10]; 6.61 upbm affinity estimate (log intensity, higher = more binding, comparable within an allelic series) in the experiment with PROP1 [11]. Also, the binding signal in the experiment with PROP1 [12] is 6.73 upbm affinity estimate (log intensity, higher = more binding, comparable within an allelic series); with VAX1 [13] it was 7.25 upbm affinity estimate (log intensity, higher = more binding, comparable within an allelic series); with PROP1 [14], 6.44 upbm affinity estimate (log intensity, higher = more binding, comparable within an allelic series); with MSX2 [15], 9.44 upbm affinity estimate (log intensity, higher = more binding, comparable within an allelic series); in the experiment with VAX1 [16], 7.16 upbm affinity estimate (log intensity, higher = more binding, comparable within an allelic series); in the experiment with HOXA2 [17], 10.4 upbm affinity estimate (log intensity, higher = more binding, comparable within an allelic series). The binding signal with HOXA4 [18] was 9.81 upbm affinity estimate (log intensity, higher = more binding, comparable within an allelic series); with HOXA2 [19], 6.74 upbm affinity estimate (log intensity, higher = more binding, comparable within an allelic series); with VAX1 [20] it was 7.15 upbm affinity estimate (log intensity, higher = more binding, comparable within an allelic series).
For CTGGGACC, the binding signal is 8.08 upbm affinity estimate (log intensity, higher = more binding, comparable within an allelic series) with VENTX [1]; 9.45 upbm affinity estimate (log intensity, higher = more binding, comparable within an allelic series) with HOXC9 [21]; 8.05 upbm affinity estimate (log intensity, higher = more binding, comparable within an allelic series) with VENTX [3]; 8.06 upbm affinity estimate (log intensity, higher = more binding, comparable within an allelic series) with VENTX [4]; 9.59 upbm affinity estimate (log intensity, higher = more binding, comparable within an allelic series) in the experiment with HOXC9 [22]; 9.43 upbm affinity estimate (log intensity, higher = more binding, comparable within an allelic series) with HOXC9 [23]. For the same sequence, the binding signal with HOXC9 [24] is 9.65 upbm affinity estimate (log intensity, higher = more binding, comparable within an allelic series).
For the sequence CTCCCGAG, the binding signal with VENTX [1] was 8.03 upbm affinity estimate (log intensity, higher = more binding, comparable within an allelic series); with HOXB9 [25], 8.41 upbm affinity estimate (log intensity, higher = more binding, comparable within an allelic series); in the experiment with VENTX [3] it was 8.1 upbm affinity estimate (log intensity, higher = more binding, comparable within an allelic series); with VENTX [4] it was 8.07 upbm affinity estimate (log intensity, higher = more binding, comparable within an allelic series); with HOXB9 [26] it was 8.42 upbm affinity estimate (log intensity, higher = more binding, comparable within an allelic series); with HOXB9 [27], 8.44 upbm affinity estimate (log intensity, higher = more binding, comparable within an allelic series).
GGCACCAC: the binding signal in the experiment with VENTX [1] was 8.11 upbm affinity estimate (log intensity, higher = more binding, comparable within an allelic series); with HOXC9 [21], 9.65 upbm affinity estimate (log intensity, higher = more binding, comparable within an allelic series); with VENTX [3], 8.1 upbm affinity estimate (log intensity, higher = more binding, comparable within an allelic series); with VENTX [4] it was 8.09 upbm affinity estimate (log intensity, higher = more binding, comparable within an allelic series); with HOXC9 [22] it was 9.66 upbm affinity estimate (log intensity, higher = more binding, comparable within an allelic series); with HOXC9 [23] it was 9.65 upbm affinity estimate (log intensity, higher = more binding, comparable within an allelic series). For the same sequence, the binding signal in the experiment with HOXC9 [24] is 9.76 upbm affinity estimate (log intensity, higher = more binding, comparable within an allelic series).
As to CAAGGCCC, the binding signal with VENTX [1] is 7.94 upbm affinity estimate (log intensity, higher = more binding, comparable within an allelic series); with SIX6 [28] it was 8.9 upbm affinity estimate (log intensity, higher = more binding, comparable within an allelic series); with VENTX [3], 7.78 upbm affinity estimate (log intensity, higher = more binding, comparable within an allelic series); with SIX6 [29], 8.85 upbm affinity estimate (log intensity, higher = more binding, comparable within an allelic series); with SIX6 [30], 8.89 upbm affinity estimate (log intensity, higher = more binding, comparable within an allelic series); with SIX6 [31] it was 8.97 upbm affinity estimate (log intensity, higher = more binding, comparable within an allelic series). Besides, the binding signal in the experiment with VENTX [4] was 7.82 upbm affinity estimate (log intensity, higher = more binding, comparable within an allelic series); with SIX6 [32], 8.85 upbm affinity estimate (log intensity, higher = more binding, comparable within an allelic series); with SIX6 [33] it was 8.93 upbm affinity estimate (log intensity, higher = more binding, comparable within an allelic series); with SIX6 [34], 8.82 upbm affinity estimate (log intensity, higher = more binding, comparable within an allelic series); with SIX6 [35], 8.95 upbm affinity estimate (log intensity, higher = more binding, comparable within an allelic series); in the experiment with SIX6 [36] it was 8.93 upbm affinity estimate (log intensity, higher = more binding, comparable within an allelic series). In addition, the binding signal with SIX6 [37] was 8.92 upbm affinity estimate (log intensity, higher = more binding, comparable within an allelic series); with SIX6 [38], 8.98 upbm affinity estimate (log intensity, higher = more binding, comparable within an allelic series); with SIX6 [39] it was 8.89 upbm affinity estimate (log intensity, higher = more binding, comparable within an allelic series); in the experiment with VAX1 [13] it was 7.02 upbm affinity estimate (log intensity, higher = more binding, comparable within an allelic series); with SIX6 [40], 8.88 upbm affinity estimate (log intensity, higher = more binding, comparable within an allelic series); with VAX1 [16] it was 7.07 upbm affinity estimate (log intensity, higher = more binding, comparable within an allelic series). In the experiment with VAX1 [20], the binding signal was 6.96 upbm affinity estimate (log intensity, higher = more binding, comparable within an allelic series).
